# TDP1 cell CPT: DT40-hTDP1 cell growth loss with CPT; chicken DT40 Tdp1-/-;hTDP1 cells + 20 nM CPT, ATP luminescence, 48 h; Potency, µM (series often up to 46.2 µM), for the others: top-dose activity change, negative = growth inhibition, hits mostly inhibitors; AID 686979; 420,000 tested, 12% active; further: potency means the concentration at half of the fitted maximal effect; on the % scale 0 is the no-effect control and ±100 the full control effect; nearly all actives have a fitted effect of over 55% in size
#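 Chicken DT40 Tdp1-/- cells complemented with human TDP1, 400 cells/well, exposed to compounds plus 20 nM camptothecin for at least 48 h at 37 C; viability read as ATP content by CellTiter-Glo luminescence.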
# IL-1B inflam inh: inhibitors of inflammasome signaling (IL-1 beta secretion). THP-1 LPS/ATP IL-1B secretion, AlphaLISA, 16 h; hits give low values. activity change, % at 57.5 µM. 360,000 tested, 4.7% active. AID 743279; in the data active means activity change below about -50%; inconclusive means mostly about -30% to -49%; further: on the % scale 0 is the no-effect control and ±100 the full control effect
#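 THP-1 cells pretreated 1 hr with compounds (up to 57.5 uM final), then stimulated with LPS (250 ng/mL final) plus ATP (1.25 mM final); secreted IL-1B measured by AlphaLISA after 16 hr, decreased signal indicating inhibition.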
# TDP1 block: TDP1 (human) enzyme inhibition; recombinant TDP1, AlphaScreen DNA substrate cleavage; 350,000 tested, 0.28% active; Potency, µM (titrated, usually from 130 µM), inactives show top-dose activity change, negative = inhibition, actives largely listed as inhibitors; AID 485290; Q9NUW8; further: potency means the concentration at half of the fitted maximal effect; on the % scale 0 is the no-effect control and ±100 the full control effect; nearly all actives have a fitted effect of over 40% in size
# Target sequence (Q9NUW8 whole entry, looked up): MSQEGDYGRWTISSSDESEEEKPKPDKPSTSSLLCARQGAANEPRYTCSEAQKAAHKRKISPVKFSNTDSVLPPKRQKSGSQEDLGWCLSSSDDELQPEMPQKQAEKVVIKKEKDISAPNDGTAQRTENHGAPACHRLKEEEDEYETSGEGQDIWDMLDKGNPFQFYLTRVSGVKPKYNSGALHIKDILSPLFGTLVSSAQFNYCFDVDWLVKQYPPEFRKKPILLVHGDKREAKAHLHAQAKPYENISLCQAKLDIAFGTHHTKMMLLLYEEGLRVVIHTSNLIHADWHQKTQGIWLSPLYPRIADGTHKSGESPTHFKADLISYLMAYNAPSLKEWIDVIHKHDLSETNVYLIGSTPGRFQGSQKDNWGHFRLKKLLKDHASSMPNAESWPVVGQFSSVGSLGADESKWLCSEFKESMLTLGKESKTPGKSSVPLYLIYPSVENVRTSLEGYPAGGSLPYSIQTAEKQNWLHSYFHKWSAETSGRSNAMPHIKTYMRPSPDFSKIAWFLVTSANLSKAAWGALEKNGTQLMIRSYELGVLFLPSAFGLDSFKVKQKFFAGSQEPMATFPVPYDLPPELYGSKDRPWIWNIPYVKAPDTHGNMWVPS
#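 E. coli-derived human Tdp1, 1 nM final. Cpd preinc 15 min RT; substrate 15 nM final, 5 min RT; AS bead mix 10 ug/ml final, 10 min RT. Signal loss = tyrosine-FITC cleavage. No-enzyme wells = max signal.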
# TGFb SMAD3 inh: TGF-b pathway inhibition; HepG2 CAGA-GFP TGF-b/SMAD3 reporter, GFP fluorescence, 18 h; TGF-beta stimulated, 500 pg/mL final; Potency, µM (doses to about 46.1 µM), without a hit: at the top dose activity, negative = inhibition, most hits filed as inhibitors; 410,000 tested, 1.2% active; AID 588855; further: potency means the concentration at half of the fitted maximal effect; on the % scale 0 is the no-effect control and ±100 the full control effect; nearly all actives have a fitted effect of over 65% in size
#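 First, reporter cells (HEPG2 CAGA-GFP) rested 2 h at 37 degrees C. Next, compounds were pinned in and TGF-beta added to 500 pg/mL final. After 18 h, GFP was imaged per cell and summed per well.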
# HepG2 viability: HepG2 cytotoxicity, counter-screen for TGF-b inhibitors; 410,000 tested, 0.76% active; AID 588856; HepG2 CAGA-GFP viability, ATP luminescence, 18 h; Potency, µM (series often up to 46.1 µM), inactives show at the top dose activity change, negative = cytotoxicity, actives largely listed as cytotoxic; further: potency means the concentration at half of the fitted maximal effect
#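 CellTiter-Glo luminescence gave cytotoxicity after 18 hours at 37 degrees C. The cells were HepG2 CAGA-GFP in 1% FBS DMEM, stimulated with 500 pg/mL TGF-beta after compound addition. %Activity was normalised to no-cell wells (complete cell-killing) and DMSO (no toxicity), and curves were fitted and classified.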
# DT40 TDP1 no CPT: qHTS for Inhibitors of human tyrosyl-DNA phosphodiesterase 1 (TDP1): qHTS in cells in absence of CPT; DT40 Tdp1-/- hTDP1 cells, no CPT, ATP luminescence, 48 h; Potency, µM (doses to about 46.2 µM), without a hit: at the top dose activity change, negative = growth inhibition, actives largely listed as inhibitors; 420,000 tested, 15% active; AID 686978, 2013; further: potency means the concentration at half of the fitted maximal effect; on the % scale 0 is the no-effect control and ±100 the full control effect; nearly all actives have a fitted effect of over 55% in size
#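 Stably hTDP1-transfected Tdp1-null chicken DT40 cells were treated with library compounds minus camptothecin and grown for at least 48 hr at 37 °C, after which cellular ATP was quantified by luminescence.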
# An asterisk follows results filed as active; ? = inconclusive; · = no result shown; [ ] = another dose, or the depositor's remark. Shown are actives, neighbours in structure and some others; about 19% of the full set was active somewhere. Unless noted, the call rests on the fitted dose curve; in most records, active means well fitted curve in the direction sought with a large enough effect; inconclusive means small, poorly fitted or top-dose-only effect, or another doubt; inactive means no such curve, though single readings can be large; an effect the other way counts as inactive or inconclusive.
SMILES,TDP1 cell CPT,IL-1B inflam inh,TDP1 block,TGFb SMAD3 inh,HepG2 viability,DT40 TDP1 no CPT
Cc1cc(C)c(NC(=O)c2cc(S(=O)(=O)N3CCCC3)cn2C)c(C)c1,-2.4%,·,-1.9%,-22.2%,11.5%,-25.3%
N#Cc1cccc(C(=O)N(CCc2ccccc2)Cc2cccs2)c1,?,-4.8,4.1%,14.8%,-2.2%,25.9µM*
CN1CCN(C(=O)c2cc3c(c(-c4cccc(-c5cccnc5)c4)n2)[C@@H](CCO)N(C(=O)CC2CC2)C3)CC1,-17.5%,-23.4,·,·,·,-22.0%
COc1ccc(N(CC(=O)NCCSCc2ccccc2C)S(=O)(=O)c2ccccc2)cc1,16.4µM*,-18.6,2.5%,-17.3%,-19.8%,16.4µM*
COc1ccc(-c2cn3c(n2)sc2cc(C(=O)NC4CCCc5ccccc54)ccc23)cc1 (centres undefined),8.2µM*,·,3.9%,-24.8%,-16.9%,5.8µM*
Cc1ccc(Nc2nc(NCc3ccco3)c3ccccc3n2)cc1,2.59µM*,-108.7*,7.9%,11.2µM*,-47.0%,2.59µM*
COc1cccc(-c2ccc3c(c2)O[C@H](CN(C)C(=O)c2ccccc2F)[C@H](C)CN([C@H](C)CO)S3(=O)=O)c1,?,-28.7,·,-7.5%,3.2%,20.6µM*
COc1ccc(-c2ccc(NS(=O)(=O)c3cccc(Cl)c3)cc2)nn1,?,·,0.6%,-22.4%,-9.2%,?
Fc1cccc(-c2nnn3c2nc(NC2CCCCC2)c2ccccc23)c1,?,·,1.3%,-55.9%,-24.9%,25.9µM*
COc1ccc(S(=O)(=O)N(CC(=O)NCCSc2ccccc2)c2ccc(C)cc2)cc1,18.4µM*,·,·,-16.5%,-31.9%,13µM*
CCN(CC)S(=O)(=O)c1ccc(C)c(NC(=O)Cc2ccc(S(=O)(=O)N3CCOCC3)s2)c1,?,3.2,4.1%,1.9%,-106.1%,20.6µM*
O=C(CN1CCOCC1)N/N=C/c1cc2ccccc2nc1Cl,?,-10.1,0.0%,9.4%,3.0%,?
Cc1ccc(F)cc1-c1nc(NCC2CC2)nc2ccsc12,?,-17.7,·,11.8%,1.2%,?
CCC1Nc2ncnc(N3CCc4ccccc4C3)c2N(Cc2ccc(Cl)cc2)C1=O (centres undefined),20.6µM*,-14.4,2.9%,?,14.4%,?
CCOc1ccc(C(=O)N2CCc3ccccc32)cc1,-29.5%,7.7,1.1%,-5.1%,-8.3%,-20.4%
CC(C)C[C@H](NC(=O)[C@H](CCCCN)NC(=O)[C@H](CCCNC(=N)N)NC(=O)[C@H](C)NC(=O)[C@H](CO)NC(=O)[C@H](CCCCN)NC(=O)[C@H](CCCNC(=N)N)NC(=O)[C@H](C)NC(=O)CNC(=O)[C@@H](NC(=O)[C@H](Cc1ccccc1)NC(=O)CNC(=O)CNC(=O)[C@@H](N)Cc1ccccc1)[C@@H](C)O)C(=O)N[C@@H](C)C(=O)N[C@@H](CC(N)=O)C(=O)N[C@@H](CCC(N)=O)C(=O)O,·,·,11.5%,·,·,·
COc1cccc(N2CCN(c3nc(-c4ccccc4C)cc(=O)[nH]3)CC2)c1,-48.8%,-73.4*,7.6%,?,-18.1%,?
Oc1ccccc1-c1cc(C(F)(F)F)[nH]n1,·,·,-0.6%,·,·,·
COc1ccc(-c2noc(CCC(=O)NC3CCCCCC3)n2)cc1,?,20.9,0.1%,-12.6%,-9.9%,0.6%
COc1ccc2c(c1)sc(=NC(=O)CS(=O)(=O)c1ccc(F)cc1)n2C,?,-8.0,4.2%,0.0%,-5.7%,20.6µM*
O=c1c2sccc2n(Cc2cc(=O)n3cc(Cl)ccc3n2)c(=O)n1-c1ccccc1,0.7%,·,-2.7%,4.1%,0.4%,-11.6%
Cc1c(/C=C/C(=O)c2ccc(Cl)s2)cnn1C,-26.6%,-9.2,2.2%[56.1 µM],-9.1%,-25.3%,?
